Reference: ChEMBL document CHEMBL1961873, “Compounds: GSK PKIS; Assays: Nanosyn kinase panel” (2012)

How the values were obtained:
[1] = tested on: Tyrosine-protein kinase ABL1 (Homo sapiens), P00519 [T315I]; details: at 1 µM
[2] = tested on: Tyrosine-protein kinase ABL1 (Homo sapiens), P00519 [Y253F]; details: at 0.1 µM
[3] = tested on: Tyrosine-protein kinase ABL1 (Homo sapiens), P00519 [Y253F]; details: at 1 µM
[4] = target: Tyrosine-protein kinase ABL1 (Homo sapiens) (UniProt P00519); details: at 0.1 µM
[5] = target: Tyrosine-protein kinase ABL1 (Homo sapiens) (UniProt P00519); details: at 1 µM
[6] = target: ALK tyrosine kinase receptor (Homo sapiens) (UniProt Q9UM73); details: at 0.1 µM
[7] = target: ALK tyrosine kinase receptor (Homo sapiens) (UniProt Q9UM73); details: at 1 µM
[8] = target: Tyrosine-protein kinase ABL2 (Homo sapiens) (UniProt P42684); details: at 0.1 µM
[9] = target: Tyrosine-protein kinase ABL2 (Homo sapiens) (UniProt P42684); details: at 1 µM
[10] = target: Tyrosine-protein kinase receptor UFO (Homo sapiens) (UniProt P30530); details: at 0.1 µM
[11] = target: Tyrosine-protein kinase receptor UFO (Homo sapiens) (UniProt P30530); details: at 1 µM
[12] = target: Tyrosine-protein kinase Blk (Homo sapiens) (UniProt P51451); details: at 0.1 µM
[13] = target: Tyrosine-protein kinase Blk (Homo sapiens) (UniProt P51451); details: at 1 µM
[14] = target: T1, Cytoplasmic tyrosine-protein kinase BMX (Homo sapiens) (UniProt P51813); details: at 0.1 µM
T1 sequence (whole entry): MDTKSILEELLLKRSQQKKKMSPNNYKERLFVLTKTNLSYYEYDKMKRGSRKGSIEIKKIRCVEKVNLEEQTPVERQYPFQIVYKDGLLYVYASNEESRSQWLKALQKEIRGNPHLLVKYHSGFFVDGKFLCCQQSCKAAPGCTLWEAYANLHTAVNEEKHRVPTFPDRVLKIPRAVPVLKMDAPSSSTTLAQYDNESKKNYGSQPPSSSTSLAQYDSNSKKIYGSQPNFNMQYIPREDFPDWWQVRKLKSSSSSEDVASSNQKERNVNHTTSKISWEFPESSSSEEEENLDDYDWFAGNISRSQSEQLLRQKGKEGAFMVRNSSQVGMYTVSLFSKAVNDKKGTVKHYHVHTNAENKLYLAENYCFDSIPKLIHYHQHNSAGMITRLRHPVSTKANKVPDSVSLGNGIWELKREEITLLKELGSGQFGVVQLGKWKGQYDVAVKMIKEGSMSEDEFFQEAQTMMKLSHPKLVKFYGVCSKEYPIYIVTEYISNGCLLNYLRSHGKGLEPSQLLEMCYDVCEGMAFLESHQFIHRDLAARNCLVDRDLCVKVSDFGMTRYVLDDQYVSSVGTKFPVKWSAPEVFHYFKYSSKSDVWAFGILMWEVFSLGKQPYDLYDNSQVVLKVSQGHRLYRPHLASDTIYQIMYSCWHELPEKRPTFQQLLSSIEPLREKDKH

[15] = target: T1, Cytoplasmic tyrosine-protein kinase BMX (Homo sapiens); details: at 1 µM
[16] = target: Protein-tyrosine kinase 6 (Homo sapiens) (UniProt Q13882); details: at 0.1 µM
[17] = target: Protein-tyrosine kinase 6 (Homo sapiens) (UniProt Q13882); details: at 1 µM
[18] = target: Tyrosine-protein kinase BTK (Homo sapiens) (UniProt Q06187); details: at 0.1 µM
[19] = target: Tyrosine-protein kinase BTK (Homo sapiens) (UniProt Q06187); details: at 1 µM
[20] = target: Tyrosine-protein kinase CSK (Homo sapiens) (UniProt P41240); details: at 0.1 µM;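 note: value given is the averaged percent inhibition of CSK kinase activity, from the GSK PKIS kinase inhibitor set screening panel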

Tyrosine-protein kinase receptor UFO (Homo sapiens), sequence (P30530 whole entry): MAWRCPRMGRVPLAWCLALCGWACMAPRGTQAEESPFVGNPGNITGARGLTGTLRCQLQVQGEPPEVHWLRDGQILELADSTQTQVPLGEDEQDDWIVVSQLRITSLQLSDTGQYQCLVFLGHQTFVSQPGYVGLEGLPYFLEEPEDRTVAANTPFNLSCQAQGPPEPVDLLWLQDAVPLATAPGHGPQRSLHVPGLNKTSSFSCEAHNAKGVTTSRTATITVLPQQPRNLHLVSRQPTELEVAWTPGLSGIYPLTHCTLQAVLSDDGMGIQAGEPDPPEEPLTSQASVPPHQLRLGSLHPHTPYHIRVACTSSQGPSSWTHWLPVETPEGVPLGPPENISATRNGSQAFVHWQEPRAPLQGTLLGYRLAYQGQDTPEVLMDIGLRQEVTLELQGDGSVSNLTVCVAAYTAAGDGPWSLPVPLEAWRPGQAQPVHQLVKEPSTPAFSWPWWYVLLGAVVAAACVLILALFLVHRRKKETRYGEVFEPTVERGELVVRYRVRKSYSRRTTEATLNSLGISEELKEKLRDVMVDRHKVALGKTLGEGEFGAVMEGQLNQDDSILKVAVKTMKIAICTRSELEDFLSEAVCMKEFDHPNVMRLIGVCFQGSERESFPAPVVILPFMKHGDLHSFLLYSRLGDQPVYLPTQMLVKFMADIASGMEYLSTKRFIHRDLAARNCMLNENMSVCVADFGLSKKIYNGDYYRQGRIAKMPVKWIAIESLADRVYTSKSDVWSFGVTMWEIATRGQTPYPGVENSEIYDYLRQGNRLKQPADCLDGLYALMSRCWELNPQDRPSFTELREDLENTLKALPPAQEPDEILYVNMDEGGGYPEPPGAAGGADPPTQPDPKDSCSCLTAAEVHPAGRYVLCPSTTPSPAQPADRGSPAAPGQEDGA
ALK tyrosine kinase receptor (Homo sapiens), sequence (Q9UM73 19-1620 limits assumed): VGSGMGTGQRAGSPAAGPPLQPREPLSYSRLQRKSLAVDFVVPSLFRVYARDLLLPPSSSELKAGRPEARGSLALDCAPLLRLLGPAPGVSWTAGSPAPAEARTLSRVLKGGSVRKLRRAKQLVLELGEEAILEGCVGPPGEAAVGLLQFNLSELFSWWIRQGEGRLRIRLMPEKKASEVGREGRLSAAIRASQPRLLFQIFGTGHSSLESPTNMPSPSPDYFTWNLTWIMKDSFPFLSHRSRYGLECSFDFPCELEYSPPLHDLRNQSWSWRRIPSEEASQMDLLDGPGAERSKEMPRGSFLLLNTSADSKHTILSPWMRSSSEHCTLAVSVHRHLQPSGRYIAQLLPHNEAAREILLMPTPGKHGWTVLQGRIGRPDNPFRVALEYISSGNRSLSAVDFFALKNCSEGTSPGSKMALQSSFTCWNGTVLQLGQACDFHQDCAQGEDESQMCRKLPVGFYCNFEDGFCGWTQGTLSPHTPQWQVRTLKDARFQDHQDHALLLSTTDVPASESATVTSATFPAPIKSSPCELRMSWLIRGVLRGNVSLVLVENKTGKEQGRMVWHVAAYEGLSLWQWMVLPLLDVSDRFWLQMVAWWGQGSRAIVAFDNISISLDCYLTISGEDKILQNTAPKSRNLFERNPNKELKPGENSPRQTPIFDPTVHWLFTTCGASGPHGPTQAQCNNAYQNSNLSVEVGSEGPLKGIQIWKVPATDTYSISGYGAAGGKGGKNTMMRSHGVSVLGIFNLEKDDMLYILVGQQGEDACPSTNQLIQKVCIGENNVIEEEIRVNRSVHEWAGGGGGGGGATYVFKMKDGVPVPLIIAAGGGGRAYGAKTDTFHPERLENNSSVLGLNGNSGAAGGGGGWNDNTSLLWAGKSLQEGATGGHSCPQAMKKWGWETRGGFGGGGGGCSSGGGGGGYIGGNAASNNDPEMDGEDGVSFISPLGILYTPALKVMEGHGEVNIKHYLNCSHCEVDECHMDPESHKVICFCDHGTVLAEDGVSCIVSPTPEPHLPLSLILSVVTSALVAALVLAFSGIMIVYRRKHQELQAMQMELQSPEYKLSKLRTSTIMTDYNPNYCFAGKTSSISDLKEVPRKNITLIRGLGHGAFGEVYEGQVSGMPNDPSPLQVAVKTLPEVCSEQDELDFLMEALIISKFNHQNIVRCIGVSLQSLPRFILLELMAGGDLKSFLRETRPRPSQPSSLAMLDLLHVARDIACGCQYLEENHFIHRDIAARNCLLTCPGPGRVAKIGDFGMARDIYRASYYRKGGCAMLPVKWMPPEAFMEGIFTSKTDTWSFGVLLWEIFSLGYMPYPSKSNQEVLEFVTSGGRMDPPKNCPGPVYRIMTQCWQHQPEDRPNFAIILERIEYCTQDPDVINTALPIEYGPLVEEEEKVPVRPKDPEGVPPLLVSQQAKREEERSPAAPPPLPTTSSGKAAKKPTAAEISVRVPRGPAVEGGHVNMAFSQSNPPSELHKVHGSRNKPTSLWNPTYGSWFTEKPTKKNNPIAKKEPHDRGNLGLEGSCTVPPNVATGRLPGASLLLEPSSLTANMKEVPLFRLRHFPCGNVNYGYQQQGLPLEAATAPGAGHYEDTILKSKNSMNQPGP
Tyrosine-protein kinase ABL2 (Homo sapiens), sequence (P42684 whole entry): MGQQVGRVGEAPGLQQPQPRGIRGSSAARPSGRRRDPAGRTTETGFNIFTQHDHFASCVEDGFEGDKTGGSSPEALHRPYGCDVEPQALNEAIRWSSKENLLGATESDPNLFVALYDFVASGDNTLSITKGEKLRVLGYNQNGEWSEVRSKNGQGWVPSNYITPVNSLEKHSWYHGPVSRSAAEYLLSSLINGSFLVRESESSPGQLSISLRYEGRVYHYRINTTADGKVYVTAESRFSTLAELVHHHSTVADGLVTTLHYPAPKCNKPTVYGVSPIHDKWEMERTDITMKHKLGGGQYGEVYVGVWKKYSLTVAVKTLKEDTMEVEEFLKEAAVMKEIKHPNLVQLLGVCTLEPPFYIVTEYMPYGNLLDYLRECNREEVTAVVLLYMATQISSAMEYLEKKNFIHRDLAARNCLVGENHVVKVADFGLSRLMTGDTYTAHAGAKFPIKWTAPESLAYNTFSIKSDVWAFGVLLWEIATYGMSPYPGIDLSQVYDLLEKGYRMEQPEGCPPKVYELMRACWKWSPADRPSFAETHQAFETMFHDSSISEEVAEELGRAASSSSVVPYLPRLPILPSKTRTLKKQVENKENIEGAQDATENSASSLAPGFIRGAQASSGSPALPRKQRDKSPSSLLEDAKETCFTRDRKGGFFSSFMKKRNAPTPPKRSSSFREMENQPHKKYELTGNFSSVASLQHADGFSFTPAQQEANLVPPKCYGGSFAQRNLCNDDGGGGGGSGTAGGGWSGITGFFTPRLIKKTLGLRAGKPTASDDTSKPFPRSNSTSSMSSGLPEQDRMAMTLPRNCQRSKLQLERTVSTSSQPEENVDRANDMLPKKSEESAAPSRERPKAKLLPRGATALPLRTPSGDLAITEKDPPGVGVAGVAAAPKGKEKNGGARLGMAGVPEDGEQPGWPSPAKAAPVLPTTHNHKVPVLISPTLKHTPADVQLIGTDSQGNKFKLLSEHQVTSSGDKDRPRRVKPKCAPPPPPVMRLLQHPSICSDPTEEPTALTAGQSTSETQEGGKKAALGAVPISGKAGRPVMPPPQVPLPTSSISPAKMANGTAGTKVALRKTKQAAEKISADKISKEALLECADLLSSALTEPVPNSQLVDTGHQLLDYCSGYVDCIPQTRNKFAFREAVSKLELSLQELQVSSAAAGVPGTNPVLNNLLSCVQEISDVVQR
Protein-tyrosine kinase 6 (Homo sapiens), sequence (Q13882 whole entry, looked up): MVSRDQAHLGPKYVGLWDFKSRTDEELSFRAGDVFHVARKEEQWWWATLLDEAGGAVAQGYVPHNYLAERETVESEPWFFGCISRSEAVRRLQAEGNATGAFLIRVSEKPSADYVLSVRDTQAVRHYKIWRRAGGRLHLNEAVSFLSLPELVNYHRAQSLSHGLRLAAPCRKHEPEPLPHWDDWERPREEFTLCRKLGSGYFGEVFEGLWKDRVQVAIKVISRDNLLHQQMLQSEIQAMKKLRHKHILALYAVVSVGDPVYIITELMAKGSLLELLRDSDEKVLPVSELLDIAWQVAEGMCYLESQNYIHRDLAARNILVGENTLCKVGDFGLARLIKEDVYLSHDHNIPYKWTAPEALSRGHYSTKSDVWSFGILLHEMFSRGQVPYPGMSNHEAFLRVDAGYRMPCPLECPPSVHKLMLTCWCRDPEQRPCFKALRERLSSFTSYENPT
Tyrosine-protein kinase BTK (Homo sapiens), sequence (Q06187 whole entry): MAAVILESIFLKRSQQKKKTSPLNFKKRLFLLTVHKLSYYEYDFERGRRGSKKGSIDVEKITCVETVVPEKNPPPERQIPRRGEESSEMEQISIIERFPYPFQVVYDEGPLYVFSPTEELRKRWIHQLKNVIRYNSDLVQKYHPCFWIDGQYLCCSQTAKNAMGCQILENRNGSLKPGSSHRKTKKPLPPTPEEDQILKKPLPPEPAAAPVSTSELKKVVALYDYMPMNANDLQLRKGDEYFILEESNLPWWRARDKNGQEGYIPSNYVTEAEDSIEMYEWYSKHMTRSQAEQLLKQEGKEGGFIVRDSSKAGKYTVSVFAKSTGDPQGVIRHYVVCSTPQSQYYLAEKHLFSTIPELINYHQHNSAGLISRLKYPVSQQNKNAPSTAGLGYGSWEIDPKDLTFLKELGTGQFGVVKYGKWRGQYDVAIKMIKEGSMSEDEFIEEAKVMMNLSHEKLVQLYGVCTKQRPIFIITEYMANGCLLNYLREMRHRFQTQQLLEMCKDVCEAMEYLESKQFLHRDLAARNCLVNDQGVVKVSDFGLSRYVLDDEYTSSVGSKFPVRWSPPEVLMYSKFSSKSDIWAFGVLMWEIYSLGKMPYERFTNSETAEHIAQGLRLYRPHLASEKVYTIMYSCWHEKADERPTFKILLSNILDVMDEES

Row | SMILES | inhibition [1] | inhibition [2] | inhibition [3] | inhibition [4] | inhibition [5] | inhibition [6] | inhibition [7] | inhibition [8] | inhibition [9] | inhibition [10] | inhibition [11] | inhibition [12] | inhibition [13] | inhibition [14] | inhibition [15] | inhibition [16] | inhibition [17] | inhibition [18] | inhibition [19] | inhibition [20]
1 | Nc1nccc(-c2c(-c3ccc(F)cc3)ncn2C2CCC(O)CC2)n1 (stereo not given) | 42.7% | 1.83% | 24.4% | 1.2% | 36.8% | -2.24% | 2.88% | 0.37% | 30.3% | 2.47% | 6.29% | 0.25% | 5.98% | -2.32% | 3.78% | 1.95% | 14% | -0.78% | 1.08% | -1.06%
2 | CS(=O)(=O)CCNCc1ccc(-c2ccc3ncnc(Nc4ccc(OCc5ccccc5)c(Br)c4)c3c2)o1 | 1.57% | 4.14% | 4.05% | 3.09% | 2.83% | -0.91% | 1.84% | 0.83% | 4.36% | -6.75% | -7.91% | -0.29% | 3.05% | 3.44% | 0.49% | 4.61% | 11.8% | -3.57% | -0.34% | 0.44%
3 | NC(=O)c1ccc(Oc2nccc(-c3c(-c4ccc(F)cc4)ncn3C3CCNCC3)n2)cc1 | 2.27% | 3.97% | 3.32% | 4.17% | 2.89% | 4.85% | 4.45% | 2.35% | 3.64% | -7.67% | -8.36% | 3.48% | 3.04% | 5.3% | 7.95% | 3.36% | 6.07% | -0.49% | 0.73% | 3.03%
4 | O=C(Nc1n[nH]c2nc(-c3ccco3)ccc12)C1CC1 | 12.8% | 4.47% | 7.45% | 3.94% | 14% | 1.35% | 2.65% | 4.39% | 6.13% | 2.04% | 5.23% | 0.69% | 5.1% | -0.85% | 1.83% | 2.56% | 1.59% | 0.36% | 0.7% | 0.84%
5 | O=C1NC(=O)C(c2cccc(Cl)c2)=C1Nc1ccc(Cl)c(C(=O)O)c1 | 4.06% | 1.35% | 3.2% | 3.49% | 5.5% | 1.24% | 3.05% | 3.74% | -0.4% | -4.48% | -3.02% | 2.33% | 0.47% | 8.42% | 2.62% | 3.64% | 5.12% | -0.87% | 0.33% | 1.29%
6 | Fc1ccc(-c2ncn(C3CCNCC3)c2-c2ccnc(Oc3ccc4c(c3)OCO4)n2)cc1 | 3.48% | 4.71% | 4.75% | 5.17% | 9.1% | 4.91% | 6.26% | 5.06% | 9% | -7.21% | -5.79% | 4.26% | 5.32% | 5.5% | 5.87% | 4.19% | 5.5% | -0.46% | 0.77% | 3.85%
7 | COc1ccc2cc(-c3c(-c4ccncc4)nc(-c4ccc([S+](C)[O-])cc4C)n3C)ccc2c1 (stereo not given) | 54.5% | 1.98% | 16% | 2.56% | 15.7% | -0.66% | 2.15% | 5.58% | 12.1% | 1.01% | 1.82% | -0.17% | 4.39% | 0.28% | 0.8% | 24.7% | 81.2% | -0.17% | 0.66% | -0.71%
